Measurements as given in PubChem BioAssay (NCATS).
Records with an inconclusive call do not appear. Active and inactive are the calls of the source. Calls come from the whole dose curve; as a rule, active = well fitted cell-killing curve with a large enough effect; inconclusive = small, poorly fitted or top-dose-only effect; inactive = flat fitted curve, though single readings scatter.

Test: Cellular viability qHTS for adrenocortical cancer (ACC) cell line SW-13 (AID 1963989); note: nearly all actives have a fitted effect of over 65% in size;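 for activity (max response): cells grown in serum-free medium with ITS supplement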
Details: SW-13 ACC cells viability, CellTiter-Glo, 48 h; activity (max response): hits give low values
Outline: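 Viability was read as CellTiter-Glo luminescence after 48 h compound treatment (up to 46 uM final) of SW-13 cells grown serum-free; titration curves were fit with a four-parameter logistic model to give IC50 and efficacy.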
% is set by controls: 0 for no effect and ±100 for the full control effect; potency is the fitted concentration of half-maximal effect.

| SMILES | activity (max response) | Potency |
| --- | --- | --- |
| Cc1ccc(CCn2c3c(c4cc(Cl)ccc42)CN(C)CC3)cn1 | -12.3% (inactive) | – |
| CC(=O)OC/C=C(C)/C=C/C=C(C)/C=C/C1=C(C)CCCC1(C)C | 4.17% (inactive) | – |
| Cc1cc(CC(=O)O)c(C)n1-c1ccc(Cl)cc1 | 4.84% (inactive) | – |
| CCOC(=O)c1ccc(O)c(O)c1 | -9.67% (inactive) | – |
| CC(Oc1c(Cl)cccc1Cl)C1=NCCN1 (stereo unspecified) | 12.6% (inactive) | – |
| N#CCC1(n2cc(-c3ncnc4[nH]ccc34)cn2)CN(C2CCN(C(=O)c3ccnc(C(F)(F)F)c3F)CC2)C1 | -10.7% (inactive) | – |
| O=C(O)CNC(=O)c1ncc(-c2cccc(Cl)c2)cc1O | 5.73% (inactive) | – |
| CCOC(=O)Nc1ccc2c(c1)N(C(=O)CCN1CCOCC1)c1ccccc1S2 | -13.5% (inactive) | – |
| CCCCC1C(=O)N(c2ccccc2)N(c2ccc(O)cc2)C1=O (stereo unspecified) | – | 16.4 µM (active) |
| CC1=C(C(=O)OC(C)C)C(c2cccc([N+](=O)[O-])c2)C(C(=O)OC2CN(C(c3ccccc3)c3ccccc3)C2)=C(N)N1 (stereo unspecified) | -4.04% (inactive) | – |
| COc1ccc(Oc2cc(NCCC(F)(F)F)c3ncc(-c4ccc(C(=O)NC5CC5)c(C)c4)n3n2)c(F)c1F | -17.7% (inactive) | – |
| C/C=C/CC(C)C(O)C1C(=O)NC(CC)C(=O)N(C)CC(=O)N(C)C(CC(C)C)C(=O)NC(C(C)C)C(=O)N(C)C(CC(C)C)C(=O)NC(C)C(=O)NC(C)C(=O)N(C)C(CC(C)C)C(=O)N(C)C(CC(C)C)C(=O)N(C)C(C(C)C)C(=O)N1C (stereo unspecified) | -11.5% (inactive) | – |
| CCC(=O)c1c(O)cc(O)cc1O | -1.99% (inactive) | – |
| CCc1c(C)[nH]c2c1C(=O)C(CN1CCOCC1)CC2 (stereo unspecified) | 7.75% (inactive) | – |
| O=[N+]([O-])c1ccc(/C=N\O)o1 | -5.61% (inactive) | – |
| CC[N+](CC)(CCNC(=O)C(=O)NCC[N+](CC)(CC)Cc1ccccc1Cl)Cc1ccccc1Cl | -1.37% (inactive) | – |
| CC(C)C(=O)OCc1cccc(OC(=O)[C@@H]2N3C(=O)[C@@H](NC(=O)Cc4ccccc4)[C@H]3SC2(C)C)c1 | 14.5% (inactive) | – |
| CCOc1ccc2nc(S(N)(=O)=O)sc2c1 | -20.8% (inactive) | – |

| SMILES | activity (max response) | Potency |
| --- | --- | --- |
| CCOC(=O)COc1ccc2c(C)c(CCN(CC)CC)c(=O)oc2c1Cl | 0.298% (inactive) | – |
| C[C@H](Nc1ncnc2nc[nH]c12)c1cc2ccc(F)cc2nc1-c1ccccn1 | -8.13% (inactive) | – |
| CCCCC1C(=O)N(c2ccccc2)N(c2ccccc2)C1=O | -21.3% (inactive) | – |
| C/C(O)=C(\C#N)C(=O)Nc1ccc(C(F)(F)F)cc1 | -8.43% (inactive) | – |
| CCCCCCCC/C=C/C(=O)O | -1.5% (inactive) | – |
| COc1ccc(C(=O)N2CCN(C(=O)/C=C/c3ccc(Br)cc3)CC2)cc1 | -12.8% (inactive) | – |
| CC1Cc2ccccc2N1C(=O)Cc1nc(N2CCOCC2)cc(=O)[nH]1 (stereo unspecified) | -14.8% (inactive) | – |
| CC(C)[N+](C)(CCOC(=O)C1c2ccccc2Oc2ccccc21)C(C)C | -9.17% (inactive) | – |
| CONC(=O)Nc1ccc(-c2sc3c(c2CN(C)C)c(=O)n(-c2ccc(OC)nn2)c(=O)n3Cc2c(F)cccc2F)cc1 | -5.64% (inactive) | – |
| Cc1ccc2c(c1)c1c3n2CCNC3CCC1 (stereo unspecified) | -5.85% (inactive) | – |
| CN1CCCCC1CCN1c2ccccc2Sc2ccc(S(C)=O)cc21 (stereo unspecified) | -6.63% (inactive) | – |
| CCCCCCCCCCCCCCCCCCNC(=O)OC1CCN(C(=O)OC[C@H](COC(=O)N(Cc2cccc[n+]2CC)C(=O)c2ccccc2OC)OC)CC1 | – | 7.31 µM (active) |
| COC(=O)[C@H]1[C@H]2C[C@@H]3c4[nH]c5cc(OC)ccc5c4CCN3C[C@H]2C[C@@H](OC(=O)c2cc(OC)c(OC)c(OC)c2)[C@@H]1OC | -15.6% (inactive) | – |
| CCc1nn(CCCN2CCN(c3cccc(Cl)c3)CC2)c(=O)n1CCOc1ccccc1 | – | 14.6 µM (active) |
| Cc1ccc(C(=O)Oc2ccc(C(O)CNC(C)(C)C)cc2OC(=O)c2ccc(C)cc2)cc1 (stereo unspecified) | -16% (inactive) | – |
| C[C@H](NC(=O)[C@H]1NCC[C@@H]1O)c1ccc(-c2noc(CCC3CCCC3)n2)cc1 | -20.3% (inactive) | – |
| CC(C)(C)CC(=O)OCC(=O)[C@@]1(O)CC[C@H]2[C@@H]3CCC4=CC(=O)C=C[C@]4(C)[C@H]3[C@@H](O)C[C@@]21C | -10.9% (inactive) | – |
| Cc1onc(-c2ccc(F)cc2)c1COc1ccc(C(=O)N2CCS(=O)(=O)CC2)cn1 | -15% (inactive) | – |
